We go through 9 molecules from PubChem BioAssay (EPA / NIEHS).

Assay [1] deals with guinea pig Muscarinic, Peripheral (Mperiperal) Receptor, Non-selective Binding, gene 100379235. The experiment in a line: NVS_GPCR_gMPeripheral_NonSelective: NovaScreen (NVS) G Protein-Coupled Receptor Assay for guinea pig Muscarinic, Peripheral (Mperiperal) Receptor, Non-selective Binding (AID 2283250). Put shortly: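 Screened in duplicate at 25 uM, hits retested in concentration series to 50 uM max, using bladder membrane radioligand displacement from guinea pig. Filtration and scintillation counting 1 h post-dose, fitted relative to DMSO.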

Assay [2] deals with bovine Histamine 1 Receptor (H1), gene 281231. The experiment in a line: NVS_GPCR_bH1: NovaScreen (NVS) G Protein-Coupled Receptor Assay for bovine Histamine 1 Receptor (H1) (AID 2283246). Put shortly:
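Hits from a 25 uM duplicate primary screen were retested in concentration series (top 50 uM); binding measured as scintillation-counted displacement of radioligand from bovine cerebellar membranes after 1 h, normalised to DMSO.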

In assay [3] the target is human Serotonin, 5-Hydroxytryptamine Receptor 2A (5HT2A), HTR2A (gene 3356) (UniProt P28223). The experiment in a line: NVS_GPCR_h5HT2A: NovaScreen (NVS) G Protein-Coupled Receptor Assay for human Serotonin, 5-Hydroxytryptamine Receptor 2A (5HT2A) (AID 2283249). Put shortly: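 Radioligand displacement on human cortex tissue extract, counted by filtration and scintillation 1.5 h post-dosing. Initial single-concentration screen at 25 uM in duplicate, concentration series in follow-up; DMSO as baseline.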
Chain of human Serotonin, 5-Hydroxytryptamine Receptor 2A (5HT2A), HTR2A (gene 3356) (P28223 whole entry, looked up): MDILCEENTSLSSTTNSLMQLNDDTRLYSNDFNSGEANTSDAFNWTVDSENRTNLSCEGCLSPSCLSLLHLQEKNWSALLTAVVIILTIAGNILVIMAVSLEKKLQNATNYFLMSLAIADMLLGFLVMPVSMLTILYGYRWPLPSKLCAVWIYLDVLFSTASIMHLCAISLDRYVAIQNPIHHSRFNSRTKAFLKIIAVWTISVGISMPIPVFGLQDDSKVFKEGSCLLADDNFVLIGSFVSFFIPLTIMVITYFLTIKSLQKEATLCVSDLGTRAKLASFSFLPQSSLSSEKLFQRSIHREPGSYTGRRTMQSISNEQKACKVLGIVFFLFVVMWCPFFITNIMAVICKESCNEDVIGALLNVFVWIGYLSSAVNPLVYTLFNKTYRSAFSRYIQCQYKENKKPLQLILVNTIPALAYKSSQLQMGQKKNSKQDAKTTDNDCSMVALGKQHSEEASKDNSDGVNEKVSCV

The target of assay [4] is human Serotonin, 5-Hydroxytryptamine Receptor 5A (5HT5A), HTR5A (gene 3361) (UniProt P47898). The experiment in a line: NVS_GPCR_h5HT5A: NovaScreen (NVS) G Protein-Coupled Receptor Assay for human Serotonin, 5-Hydroxytryptamine Receptor 5A (5HT5A) (AID 2283251). Put shortly: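 Membranes from HEK293 cells, radioligand binding read by filtration and scintillation after 1 h. Single-concentration duplicate testing at 25 uM, then concentration-response for actives; positive-direction fitting relative to DMSO.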
Chain of human Serotonin, 5-Hydroxytryptamine Receptor 5A (5HT5A), HTR5A (gene 3361) (P47898 whole entry, looked up): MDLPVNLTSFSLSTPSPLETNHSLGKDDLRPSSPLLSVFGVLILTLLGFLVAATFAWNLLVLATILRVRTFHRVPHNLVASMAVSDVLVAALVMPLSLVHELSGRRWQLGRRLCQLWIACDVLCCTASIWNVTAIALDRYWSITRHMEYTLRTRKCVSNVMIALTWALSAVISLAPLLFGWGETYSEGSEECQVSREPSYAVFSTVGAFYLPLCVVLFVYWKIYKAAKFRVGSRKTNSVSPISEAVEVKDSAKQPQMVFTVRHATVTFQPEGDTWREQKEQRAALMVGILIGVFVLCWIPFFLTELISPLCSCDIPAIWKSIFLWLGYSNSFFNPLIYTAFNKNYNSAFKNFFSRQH

Assay [5] concerns rat Monoamine Oxidase, MAO-A, Central (MAOAC), gene 29253. The experiment in a line: NVS_ENZ_rMAOAC: NovaScreen (NVS) Enzymatic Assay for rat Monoamine Oxidase, MAO-A, Central (MAOAC) (AID 2283243).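 Further: potency refers to inhibition seen as signal drop below DMSO baseline.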 Put shortly:
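Scintillation read-out of MAO-A activity in rat brain lysate, 1.5 h post-dosing. Primary single-concentration screen: 25 uM, duplicate; actives re-tested in concentration series. DMSO = negative control/baseline.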

The target in assay [6] is Adenosine receptor A1 (Bos taurus) (UniProt P28190). The experiment in a line: NVS_GPCR_bAdoR_NonSelective: NovaScreen (NVS) G Protein-Coupled Receptor Assay for bovine Adenosine Receptor (AdoR), Non-selective Binding (AID 2283244). Put shortly: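 Cell-free binding with membranes from bovine striatum: radioligand displaced by test chemical, read after 1 h by filtration and scintillation. Single-point 25 uM duplicate primary, 50 uM top concentration in follow-up curves, DMSO baseline.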
Chain of Adenosine receptor A1 (Bos taurus) (P28190 whole entry, looked up): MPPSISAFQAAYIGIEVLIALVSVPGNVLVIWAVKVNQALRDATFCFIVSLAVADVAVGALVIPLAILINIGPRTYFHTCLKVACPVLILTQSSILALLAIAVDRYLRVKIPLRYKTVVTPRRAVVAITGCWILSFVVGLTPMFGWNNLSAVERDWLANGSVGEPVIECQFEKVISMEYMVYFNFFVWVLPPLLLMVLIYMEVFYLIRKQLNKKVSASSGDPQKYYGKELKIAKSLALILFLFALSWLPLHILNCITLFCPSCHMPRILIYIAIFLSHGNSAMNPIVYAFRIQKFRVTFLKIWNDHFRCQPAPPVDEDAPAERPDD

Assay [7] in a line: NVS_GPCR_bNPY_NonSelective: NovaScreen (NVS) G Protein-Coupled Receptor Assay for bovine Neuropeptide Y (NPY) Receptor, Non-selective Binding (AID 2283245). Put shortly: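 Displacement of radioligand from bovine hippocampal membrane receptors, read by filtration and scintillation counting after 1 hour. Concentration-response to a top of 50 uM followed a 25 uM duplicate primary screen. Loss of signal versus DMSO.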

For assay [8], the target named is guinea pig Leukotriene D4 Receptor (LTD4), CYSLTR1 (gene 100135514) (UniProt Q2NNR5). The experiment in a line: NVS_GPCR_gLTD4: NovaScreen (NVS) G Protein-Coupled Receptor Assay for guinea pig Leukotriene D4 Receptor (LTD4) (AID 2283248). The procedure, abridged: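 Guinea pig lung membrane preparation; bound radioligand measured by filter scintillation after 1 h, loss of signal versus DMSO marking displacement. Compounds tested at 25 uM in duplicate, hits retested to max 50 uM.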
Chain of guinea pig Leukotriene D4 Receptor (LTD4), CYSLTR1 (gene 100135514) (Q2NNR5 whole entry, looked up): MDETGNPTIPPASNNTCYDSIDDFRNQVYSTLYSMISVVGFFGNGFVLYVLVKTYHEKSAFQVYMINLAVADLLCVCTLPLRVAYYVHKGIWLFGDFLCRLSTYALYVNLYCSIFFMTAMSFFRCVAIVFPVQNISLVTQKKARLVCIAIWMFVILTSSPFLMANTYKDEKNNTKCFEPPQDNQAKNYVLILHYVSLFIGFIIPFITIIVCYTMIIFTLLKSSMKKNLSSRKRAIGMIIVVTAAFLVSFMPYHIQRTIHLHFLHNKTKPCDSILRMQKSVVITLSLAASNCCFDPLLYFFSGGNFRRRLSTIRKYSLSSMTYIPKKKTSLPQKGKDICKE

Assay [9] addresses guinea pig Opioid, Kappa 1 Receptor (OpiateK), OPRK1 (gene 100135587) (UniProt P41144). Nature of the assay: NVS_GPCR_gOpiateK: NovaScreen (NVS) G Protein-Coupled Receptor Assay for guinea pig Opioid, Kappa 1 Receptor (OpiateK) (AID 2283252).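 Further: active means reduced radioligand binding relative to DMSO.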 Put shortly: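 Radioligand binding to kappa opioid receptor in guinea pig cerebellar membranes, read by filtration and scintillation at 2 h. Compounds first tested in duplicate at 25 uM, then actives in concentration series; signal loss fitted against DMSO.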

Records with an inconclusive call do not appear. Activity calls are given as the source filed them. How the source made its calls: active means hit-call score of the fitted dose curve at least 0.9, where 1 is the maximum; inconclusive means response in the unintended direction; inactive means score below 0.9.

Chain of guinea pig Opioid, Kappa 1 Receptor (OpiateK), OPRK1 (gene 100135587) (P41144 whole entry, looked up): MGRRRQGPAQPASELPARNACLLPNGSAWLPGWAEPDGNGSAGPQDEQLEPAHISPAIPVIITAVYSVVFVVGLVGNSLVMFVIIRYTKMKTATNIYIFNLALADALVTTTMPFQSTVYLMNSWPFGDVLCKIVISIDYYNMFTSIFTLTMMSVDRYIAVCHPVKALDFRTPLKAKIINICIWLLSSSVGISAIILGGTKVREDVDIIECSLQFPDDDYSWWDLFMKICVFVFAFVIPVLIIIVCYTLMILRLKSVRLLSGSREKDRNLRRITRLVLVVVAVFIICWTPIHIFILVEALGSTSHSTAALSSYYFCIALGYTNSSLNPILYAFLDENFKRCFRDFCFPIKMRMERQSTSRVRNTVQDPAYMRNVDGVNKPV

Regarding `O=[N+]([O-])c1ccc(Oc2ccc(Cl)cc2Cl)cc1`, the outcome in assay [1] was inactive.
Broadly, the AC50 is the concentration at which the activity in the assay is half-maximal. As to `CCOC(=O)[C@]1(c2ccccc2)Oc2ccccc2[C@@H]1N`, the AC50 is 7.49 µM (active) in [2], 3.91 µM (active) in assay [3], 13.3 µM (active) in assay [1] and 0.659 µM (active) in assay [4].
For `CN(C)C(=O)Nc1ccc(Cl)cc1`, the AC50 in assay [5] was 25 µM (active).
With `[Cl-].[Cl-].[Hg+2]`, in assay [5], the outcome was inactive. For the same molecule, the half-maximal activity concentration (AC50) was 19.1 µM (active) in [6]; 12 µM (active) in assay [7]; 1.4 µM (active) in assay [8]; 9.07 µM (active) in assay [1]; 1.59 µM (active) in assay [4]; 13.5 µM (active) in assay [9].
As for `O=C(N[C@H](c1ccccc1)[C@@H]1CN2CCC1CC2)c1c(Cl)ccc(C(F)(F)F)c1Cl`, the concentration at half-maximal activity (AC50) in assay [5] was 37.5 µM (active); in [3] it was 37.5 µM (active); in assay [9], 0.0235 µM (active). The molecule was classed as inactive in assay [1].
With `CCOc1cccc(C2(N3CCN(c4ccccc4)CC3)CCC(C)CC2)c1` (configuration not stated), the concentration at half-maximal activity (AC50) in [5] is 4.53 µM (active). Also, in [6], the call was inactive.
For the molecule `CCCCCOC(=O)c1ccccc1C(=O)OCCCCC`, in assay [9], the molecule was classed as inactive.
`CCCCCCCCCCCCCN1CC(C)OC(C)C1` (configuration not stated): in assay [6], the outcome was inactive.
As to `O=C(Oc1ccc(Br)cc1)N1CCN2CCC1CC2`, the concentration at half-maximal activity (AC50) in [1] was 15 µM (active).
